Screening data: PubChem BioAssay, National Center for Advancing Translational Sciences (NCATS)
KB-3-1 cytotox: KB-3-1 parental cell cytotoxicity. KB-3-1 viability, CellTiter-Glo ATP luminescence, 72 h. Potency, µM (doses to about 46.1 µM), most hits filed as cytotoxic. actives 1.4% (n = 400,000). AID 1347075; further: on the % scale 0 is the no-effect control and ±100 the full control effect; nearly all actives have a fitted effect of over 60% in size
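KB-3-1 parental drug-naive adenocarcinoma cells in DMEM/10% FBS, incubated 72 h at 37 C with pin-transferred compounds across a concentration series. Viability by CellTiter-Glo luminescence; concentration-response curves fitted after normalization.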
S2 tox: cell viability loss in ATXN counter-screen | AID 651635 | S2 cells (HEK-293 line with an ATXN2-luciferase reporter) viability, CellTiter-Fluor protease fluorescence, 24 h | Potency, µM (highest dose often 56.7 µM), usual class: cytotoxic | actives 0.49% (n = 400,000); further: nearly all actives have a fitted effect of over 40% in size
HepG2 tox: counter-screen for TGF-b inhibitors: cytotoxicity in HepG2 cells. HepG2 CAGA-GFP viability, ATP luminescence, 18 h. Potency, µM (doses to about 46.1 µM), for the others: at the top dose activity change, negative = cytotoxicity, actives largely listed as cytotoxic. actives 0.76% (n = 410,000). AID 588856
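CellTiter-Glo luminescence gave cytotoxicity after 18 hours at 37 degrees C. The cells were HepG2 CAGA-GFP in 1% FBS DMEM, stimulated with 500 pg/mL TGF-beta after compound addition. %Activity was normalised to no-cell wells (complete cell-killing) and DMSO (no toxicity), and curves were fitted and classified.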
KB-V1 cytotox: KB-V1 MDR subline cytotoxicity | KB-V1 MDR cells viability, CellTiter-Glo, 72 h | Potency, µM (top dose mostly 46.1 µM), hits mostly cytotoxic | actives 3.4% (n = 400,000) | AID 1347076; further: on the % scale 0 is the no-effect control and ±100 the full control effect; nearly all actives have a fitted effect of over 60% in size
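Following 72 h at 37 degrees C with compound, KB-V1 cell viability was read by CellTiter-Glo luminescence, medium being phenol-red-free DMEM plus 10% FBS; concentration-response parameters came from normalized, curve-fitted qHTS data.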
ATXN2 expr inh: reduces ATXN2 reporter expression in HEK-293 cells; HEK-293 ATXN2-luciferase reporter, luminescence, 24 h; Potency, µM (titrated, usually from 57 µM), without a hit: at the highest dose activity change, negative = inhibition, actives largely listed as inhibitors; actives 0.72% (n = 360,000); AID 1745845; further: on the % scale 0 is the no-effect control and ±100 the full control effect; nearly all actives have a fitted effect of over 55% in size
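qHTS (up to 57 uM final) was run with 24 h compound exposure of reporter cells at 37 °C. Each well was multiplexed: SteadyGlo luminescence measured ATXN2-luciferase expression after a fluorogenic Gly-Phe-AFC viability readout (25 uM final).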
TGFb SMAD3 inh: inhibitors of TGF-b signaling | HepG2 CAGA-GFP TGF-b/SMAD3 reporter, GFP fluorescence, 18 h; TGF-beta stimulated, 500 pg/mL final | Potency, µM (top dose mostly 46.1 µM), inactives show at the top dose activity, negative = inhibition, usual class: inhibitors | actives 1.2% (n = 410,000) | AID 588855; further: on the % scale 0 is the no-effect control and ±100 the full control effect; nearly all actives have a fitted effect of over 65% in size
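HEPG2 CAGA-GFP reporter cells (1000/well, DMEM with 1% FBS) received compounds, then recombinant TGF-beta at 500 pg/mL final for 18 hours at 37 degrees C. Per-cell GFP summed per well was normalised to unstimulated and stimulated DMSO controls before curve fitting.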
Starred values were filed as active, the others as inactive; i = inactive; ? = inconclusive; . = not tested or not shown. Shown are actives, neighbours in structure and some others; about 5.9% of the full set was active somewhere. The call rests on the fitted dose curve; in most records, active means well fitted curve in the direction sought with a large enough effect; inconclusive means small, poorly fitted or top-dose-only effect, or another doubt; inactive means no such curve, though single readings can be large; an effect the other way counts as inactive or inconclusive. Potency means the concentration at half of the fitted maximal effect.

SMILES	KB-3-1 cytotox	S2 tox	HepG2 tox	KB-V1 cytotox	ATXN2 expr inh	TGFb SMAD3 inh
CCOC(=O)c1c(NC(=O)CN2C(=O)NC3(CCCCC3C)C2=O)sc(C)c1CC (stereo not given)	i	?	0%	?	-9%	?
CC(/C=C1\SC(=Nc2cccnc2)NC1=O)=C\c1ccccc1	16µM*	i	1%	8.2µM*	-2%	-21%
CCC(C)c1ccccc1NC(=O)COC(=O)c1ccc(N2CCCC2)c([N+](=O)[O-])c1 (stereo not given)	0.0023µM*	i	1%	i	6%	-21%
O=C(c1ccc(S(=O)(=O)c2ccccc2)cc1)N1CCc2ccccc2C1	i	i	-8%	18µM*	-6%	-3%
O=C(NCCc1cn2ccccc2n1)c1cc(COc2ccc3ncccc3c2)on1	?	?	-5%	8.2µM*	?	1%
O=C(Nc1ccc(F)cc1F)c1cc2nc(-c3ccco3)cc(C(F)(F)Cl)n2n1	i	i	-6%	i	-2%	18%
CC(=O)Oc1c(C)cc(Cl)cc1C(=O)Nc1ccc([N+](=O)[O-])cc1Cl	7.3µM*	28µM*	-42%	i	?	?
NS(=O)(=O)c1ccc(N2N=C(c3ccc(Br)cc3)CC2c2ccc(F)cc2)cc1 (stereo not given)	?	.	20µM*	?	?	?
Cc1cnc(NC(=O)C2CC(=O)N(c3cccc(Cl)c3)C2)s1 (stereo not given)	?	?	1.8µM*	21µM*	0.56µM*	?
CC(C)(C)NC(=O)COC(=O)c1c2c(nc3ccccc13)CCC2	i	?	2%	?	-9%	-11%
Cc1ccc(CSc2ncc(Cl)c(C(=O)NCCc3ccc(S(N)(=O)=O)cc3)n2)cc1	i	i	-37%	?	-4%	?
CCN1CCN(Cc2ccc(NC(=O)c3ccc(C)c(NC(=O)c4nccn4C)c3)cc2C(F)(F)F)CC1	i	i	-23%	i	-8%	?
CC1CN(Cc2cccn2-c2cccnc2)Cc2cc(Cl)ccc2O1 (stereo not given)	.	i	.	.	.	.
CC(C)CC(=O)n1nc(-c2ccco2)nc1NCc1ccc(Cl)cc1	i	i	-17%	i	3%	7%
CCN1CCc2nc3sc(C(=O)c4ccccc4)c(N)c3cc2C1	8.2µM*	?	-16%	?	5%	80%
CC(C)c1ccc(CNC(=O)c2ccc(N3CCCC3)c(NC(=O)NCc3ccc(F)cc3)c2)cc1	i	?	-1%	i	-2%	9%
N#C/C(=C/C=C/c1ccccc1)C(=O)Nc1ccccc1	i	i	-20%	16µM*	-5%	-6%
COc1ccc2nc3oc(C(=O)N(C)c4ccc(Cl)cc4)cc3cc2c1	i	i	-32%	i	8%	?
Cc1cc(Cl)ccc1OCC(=O)NCC1Cc2cc(-c3cnccn3)ccc2O1 (stereo not given)	.	i	.	.	.	.
COc1ccc(Cn2c(O)c(C=Nc3ccc(O)cc3)c3ccccc3c2=O)cc1	?	i	-67%	21µM*	?	-14%
CCOC(=O)c1ccccc1NC(=O)CN1C(=O)CC(c2ccccc2)Sc2ccccc21 (stereo not given)	?	?	-2%	12µM*	-8%	-13%
CSc1ccc(Cn2c(C)c(C(=O)NCCC#N)sc2=O)cc1	?	i	3%	15µM*	-7%	2%
Cc1ccc(CS/C(Nc2ccccc2C)=C(\C#N)C(=O)NCc2ccco2)c(C)c1	?	i	4%	15µM*	?	?
Cc1ccc(-c2cnc3c(Cl)c(C)nn3c2)cc1	?	i	-7%	12µM*	?	-6%
Cc1cccc(NC(=O)C(Cc2ccccc2)N2Cc3ccccc3C2=O)c1C (stereo not given)	.	.	-9%	.	.	-1%
SMILES	KB-3-1 cytotox	S2 tox	HepG2 tox	KB-V1 cytotox	ATXN2 expr inh	TGFb SMAD3 inh
Cc1[nH]nc(-c2ccc(OCc3cnn(-c4ccccc4)c3)c(C)c2O)c1Oc1ccccc1	21µM*	?	-73%	i	-35%	?
COc1ccc(-c2nc3ccc(C)cn3c2Nc2ccc3c(c2)OCO3)cc1	i	i	-4%	?	24%	-7%
COc1cccc(NC(=O)CSc2nc3ccccc3c(=O)n2CCCC(=O)N2CCCC2)c1	i	?	-5%	2.6µM*	4%	5%
COc1cc(NC(=O)c2cc(C)on2)cc(C(=O)Nc2cccc(C(F)(F)F)c2)c1	?	?	-32%	i	?	?
NC(=O)C1CCN(C(=O)COc2ccc(S(=O)(=O)NC3CCCC3)cc2)CC1	?	i	-5%	?	-18%	0%
COc1ccc(-c2ccc(C(=O)N3CCc4c(cnc(C)c4CNS(=O)(=O)N(C)C)C3)o2)cc1	.	i	.	.	.	.
COc1ccc(COc2ccccc2C(=O)NCc2ccccc2)cc1F	i	?	-27%	15µM*	?	?
CCOc1ccc(Cl)cc1-c1cc(C(=O)NCc2ccccc2)[nH]n1	i	i	0%	i	-15%	?
O=C(COc1ccc(F)cc1)Nc1ccccc1C(=O)OCc1cc(=O)n2ccsc2n1	i	i	2%	i	14%	-1%
C=CCC[C@H](Cc1ccc(F)cc1)C(=O)OC[C@@H](NC(=O)[C@@H](CC=C)CC(=O)N[C@@H](CO)Cc1ccccc1)C(C)(C)C	?	.	0%	i	?	?
Cc1ccccc1C(=O)Nc1ccc2nc3n(c(=O)c2c1)CCCC3	i	i	-1%	i	7%	0%
O=C(CSc1nnnn1-c1ccc(Cl)cc1)Nc1cccnc1Cl	i	?	0%	16µM*	-4%	6%
CC1CCc2c(sc3ncnc(NCCN4CCOCC4)c23)C1 (stereo not given)	i	i	-31%	i	28%	-1%
CCCCCCCCCCCCCCCCCCOP(=O)([O-])OC1CC[N+](C)(C)CC1	.	i	.	.	.	.
C/C=C/c1ccc(OCC(=O)Nc2cc(OC)c(OC)c(OC)c2)c(OC)c1	?	i	3%	?	-2%	-1%
Cc1ccc(NC(=O)N2CCC(CN3CCCCC3)CC2)c(Cl)c1	i	i	-1%	i	-1%	-3%
CCOC(=O)C1(CCCc2ccccc2)CCN(Cc2cn(CC)nc2C)CC1	21µM*	i	-32%	i	-36%	-29%
